# Measured values: PubChem BioAssay AID687014 (The Scripps Research Institute Molecular Screening Center, 2013)
# Among all 370,000 compounds or so, about 6,800 (1.8%) were called active. The list comes from a sample in which actives are over-represented; it also holds similar structures and randomly drawn compounds. Values without a mark were called inactive.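 The calls were made as follows: active = activation above a cutoff set at the mean of all screened compounds plus 3 SD (cut at about 10% in these data); inactive = the rest.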
# System: Nuclear hormone receptor DAF-12 (Heterodera glycines), GAL4 fusion
# Assay: H. glycines DAF-12 receptor agonists, primary screen, cell-based, luminescence, HEK293, GAL4 fusion, UAS-luciferase (AID 687014);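 also: 0% = DMSO wells and 100% = sodium butyrate wells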
# Conditions: HEK293 GAL4-hgDAF12 UAS-luciferase reporter, agonist luminescence; at 6.8 µM; hits give high values; normalized to butyrate control
row,Compound,activation
1,C=CCN1C(=O)[C@@H](CC(=O)NCCCOCCCC)[C@]2(C(=O)OCC)CCCCC/C=C/12,-2.8%
2,CCC1([N+](=O)[O-])COC(c2ccc(C(C)C)cc2)OC1 (stereo not drawn),12.9% (active)
3,O=C(NN=Cc1ccc2c(c1)CCC2)c1ccccc1O,14.7% (active)
4,Cn1ncc2c(NNC(=O)Cc3cccc4ccccc34)ncnc21,-0.95%
5,CN1CCc2ccccc2C1Cc1ccccc1NC(=O)c1sc2ccccc2c1Cl (stereo not drawn),5.85%
6,CCOc1ccccc1C(=O)N1CCC[C@@H]1C(=O)N1CCC[C@H]1C(=O)NCc1ccccc1,-0.69%
7,COc1ccc2nc(SCC(=O)Nc3c(C)cc(C)cc3C)[nH]c2c1,-0.27%
8,CCOC(=O)c1sc(/N=C/Nc2nc(C)c(C(=O)OCC)s2)nc1C,0.82%
9,CSc1ccc(C=Nn2c(-c3ccc(F)cc3)n[nH]c2=S)cc1,-2.14%
10,O=C(N/N=C/c1ccc(O)c(O)c1)C1c2ccccc2Oc2ccccc21,-0.99%
11,COc1cc2c(cc1OC)/C(=C/C(=O)c1ccc(NC(C)=O)cc1)NCC2,0.96%
12,c1ccc(CN=C2Nc3ccccc3CS2)nc1,15% (active)
13,CCC(C)[C@@H](C(=O)OC)N(CCc1cn(Cc2ccccc2)nn1)S(=O)(=O)c1ccccc1Br (stereo partly drawn),-4.53%
14,Cc1ccc2c(c1)N(CC(=O)N1CCC(C)CC1)C(=O)c1cccnc1O2,-1.52%
15,CCCc1cc(=O)[nH]c2nnc(SCC(=O)Nc3nnc(SCC)s3)n12,1.68%
16,CC(C)C(=O)Nc1ccc2c(c1)oc1ccccc12,12.2% (active)
17,CNCC(O)CN1CCN(c2ccccc2OC)CC1 (stereo not drawn),-4.94%
18,CCCOc1ccc(Oc2c(Cl)cnn(Cc3cccc4ccccc34)c2=O)cc1,-0.9%
19,COc1ccc(C(C)(O)c2nc(-c3cc(F)cc(F)c3)cs2)cc1 (stereo not drawn),-1.7%
20,Cc1ccc(-c2nc3ccc(Br)cn3c2Cc2ccccc2C(F)(F)F)cc1,12.4% (active)
21,c1ccc(Cc2c(-c3ccco3)nc3c4ccccc4ccn23)cc1,22.7% (active)
22,CC(=O)O[C@@]1(C(C)=O)CCC2[C@H]3C=C(C)C4=CC(=O)CC[C@@]4(C)C3CC[C@]21C (stereo partly drawn),-4.47%
23,Cc1nc(N2CCCCC2)sc1C=O,1.15%
24,CCOC(=O)[C@]12CCCCC/C=C\1N(Cc1ccc(OC)cc1)C(=O)[C@H]2CC(=O)N1CCOCC1,4.14%

row,Compound,activation
1,CCOC(=O)C1=C(C)NC2=C(C(=O)CC(C)(C)C2)C1c1ccc2c(c1)OCO2 (stereo not drawn),-2.39%
2,Cc1ccc2[nH]c(=O)c(CN(CC3COCCO3)C(=O)Nc3ccccc3C)cc2c1 (stereo not drawn),-1.5%
3,Cn1c(SCC(=O)c2cccs2)nnc1-c1ccco1,1.52%
4,Cc1ccnc(NC(=O)C2CCN(S(=O)(=O)c3c(C)c(C)cc(C)c3C)CC2)c1,14.9% (active)
5,C=CCNc1nc(Nc2ccc(Cl)cc2)nc(OC)n1,2.81%
6,Cc1ccc(C(=O)NCC(=O)OCC(=O)Nc2cccc(S(=O)(=O)N3CCCC3)c2)cc1C,0.26%
7,C=CCN1C(=O)[C@H](CC(=O)NCCCN2CCCC2=O)[C@@]2(C(=O)OCC)CCCC=C12,-1.4%
8,COc1ccc(OCc2cc(C(=O)NCC3(C)COC3)no2)c(Cl)c1,0.38%
9,CN(C(=O)c1cc2c(=O)n3ccccc3nc2s1)C1CCCCC1,13% (active)
10,COC(=O)C1=C(C)N(Cc2cccc(C(F)(F)F)c2)C(=NCc2cccc(C(F)(F)F)c2)NC1c1ccccc1C(F)(F)F (stereo not drawn),0.13%
11,C[C@@H]1COc2cccc(N3CCCC3)c2S(=O)(=O)N1C,2.34%
12,COC(=O)C12C=C3CC(c4ccccc4)=C3C(=O)N1Cc1[nH]c3ccccc3c1C2 (stereo not drawn),-0.17%
13,Nc1[nH]c(C(=O)c2ccc(Br)cc2)c(-c2ccc3c(c2)OCO3)c1C(=O)NCCc1c[nH]c2ccccc12,1.89%
14,COC(=O)c1cc(S(=O)(=O)N2CCN(c3ccccc3C)CC2)cn1C,-4.6%
15,C=CCN1C(=O)[C@H](CC(=O)N2CCN(C(=O)OCC)CC2)[C@@]2(C(=O)OCC)CCCC=C12,0.53%
16,CN1CCN(/N=C/c2ccc(-c3ccc([N+](=O)[O-])cc3)o2)CC1,10.5% (active)
17,CN(CCO)c1cccc2c1S(=O)(=O)N(Cc1cn(Cc3ccc(C(F)(F)F)cc3)nn1)Cc1ccccc1O2,4.36%
18,Cc1ccc(OCc2nnc(SC/C=C/c3ccccc3)n2Cc2ccco2)cc1,-2.63%
19,COc1ccc(CNS(=O)(=O)c2cc(Br)ccc2Br)cc1,1.03%
20,NC(=O)C1(Nc2ccc(-c3ccccc3)cc2)CCCC1,0.26%
21,Cc1ccc(NC(=O)Cc2cccc(F)c2)c(S(=O)(=O)N2CCOCC2)c1,1.41%
22,C[C@@H]1CN([C@H](C)CO)C(=O)CCCn2cc(nn2)CO[C@H]1CN(C)C(=O)Nc1ccc(N2CCCCC2)cc1,5.88%
23,COc1ccccc1N(CC(=O)N/N=C(\C)c1ccccc1O)S(=O)(=O)c1ccc(C)cc1,-1.9%
24,C#CCNC(=O)C[C@H]1C[C@@]2(C(=O)OC)C(=C[C@H](C(C)C)O[C@@H]2C2CC2)N(Cc2ccco2)C1=O,0.97%

row,Compound,activation
1,COc1cc(NC(=O)C2CCCN(S(=O)(=O)c3ccc(C(C)(C)C)cc3)C2)cc(OC)c1 (stereo not drawn),4.12%
2,C/C(=N/NC(=O)c1ccc(Br)o1)c1ccc(C)o1,11.9% (active)
3,COC(C(=O)Nc1ccc(S(=O)(=O)Nc2ccc(C)c(C)c2)cc1)c1ccccc1 (stereo not drawn),-3.51%
4,FC(F)(F)Oc1ccc(-c2cn3cccnc3n2)cc1,9.13%
5,O=C(NCc1cccnc1)c1nc(-c2cccs2)no1,4.85%
6,O=C1NC[C@@H](Cc2ccc(O)cc2)N(CCc2cccc(F)c2)C1=O,18.6% (active)
7,O=C(/C=C/c1cnc2ccccc2n1)NC1CCCCCC1,11.9% (active)
8,COc1ccc(C(=O)NCC[N+](C)(C)C)cc1,-0.85%
9,COCCNC(=S)N(C)[C@H]1C[C@H]2c3[nH]c4ccccc4c3CCN2C[C@H]1[C@H](C)O,0.91%
10,O=S(=O)(c1ccc(SCc2ccccc2)nc1)N1CCCCCC1,3.56%
11,Cc1c(Cl)c([N+](=O)[O-])nn1Cc1ccc(C(=O)N/N=C\c2cc(Cl)ccc2O)o1,0.23%
12,N#Cc1c(N)nc2c(c1N)CC(C(F)(F)F)O2 (stereo not drawn),2.74%
13,CCC1([N+](=O)[O-])COC(c2ccc(C)cc2)OC1 (stereo not drawn),1.83%
14,CCS(=O)(=O)n1nc(-c2ccccc2)nc1SCc1ccccc1,13.2% (active)
15,COCc1cc(C)nc(SCC(=O)Nc2cccc(C)c2)c1C#N,0.86%
16,O=C(Cc1ccc(Cl)cc1)NC(=S)Nc1ccccc1O,3.46%
17,Cc1ccccc1CN1CCCCC(NC(=O)Nc2ccccc2F)C1=O (stereo not drawn),-3.67%
18,CN(C)c1ccc(NC(=O)NC2CCCCN(Cc3ccc(Cl)cc3)C2=O)cc1 (stereo not drawn),-1.5%
19,COC(=O)C1CN(Cc2ccc(F)cc2)CCS(=O)(=O)N1Cc1ccc(Cl)cc1 (stereo not drawn),-1.05%
20,CCCCC(=O)N[C@@H]1CC[C@@]23CCCN2C(=O)CCC[C@H]3[C@H]1C,0.52%
21,O=C1c2ccccc2C(c2nc3ccccc3[nH]2)N1c1ccccc1 (stereo not drawn),5.38%
22,COc1ccc(C(=O)N2CCCN(C)CC2)c(OC)c1,-2.22%
23,O=C1C(=O)N(Cc2ccc(-c3ccsc3)cc2)c2ccc(OC(F)(F)F)cc21,-4.58%
24,CN(CCc1ccccc1)C(=O)Cn1nc(-c2ccccc2)ccc1=O,1.22%

row,Compound,activation
1,Cc1cccc(-n2c(O)c(C=Nc3ccccc3N)c(=O)[nH]c2=O)c1,14.9% (active)
2,CCc1ccc(NC2Nc3cc(C)nn3S2)cc1 (stereo not drawn),19.2% (active)
3,CC1CCN(Cc2nc(-c3ccc(Cl)cc3)no2)CC1,0.37%
4,Cc1ccc2cc(/C=N/Nc3ccc(C(=O)O)cc3)c(Cl)nc2c1,11.9% (active)
5,O=C(CSc1nc2ccccc2s1)NN=Cc1ccc(O)cc1O,-1.39%
6,CN(C)CC(=O)N[C@@H]1C[C@@H]2O[C@H](CO)CC[C@@H]2O[C@@H]1CCc1ccc(C#Cc2ccccc2)cc1,-6.4%
7,CCc1ccc(C2=CC(=O)CC(C)(C)C2=O)cc1,-0.49%
8,CC(C)(C)c1ccc(S(=O)(=O)NCC2CCN(C(=O)C(=O)c3cc4ccccc4o3)CC2)cc1,-2.12%
9,FC(F)(F)c1cccc(-c2cc3ccccc3nc2N2CCCC2)c1,-1.35%
10,C=CCN1C(=O)N(Cc2ccccc2)c2ccccc2S1(=O)=O,-2.37%
11,Cc1nc2nc[nH]n2c(=O)c1C/C=C/c1ccccc1,-0.77%
12,Fc1ccc2cnc(-c3ccccc3)cc2c1,15.4% (active)
13,COc1ccccc1C(=O)N1O[C@]23C=C[C@]14C[C@@H](O)CC[C@]4(C)C2CC[C@]1(C)[C@@H]([C@H](C)/C=C/[C@H](C)C(C)C)CC[C@H]13 (stereo partly drawn),-1.48%
14,O=C(O)c1n[nH]nc1-c1ccccc1,-0.69%
15,O=c1c2c(nc3cc(-c4cccc(Cl)c4)[nH]n13)CCCC2,18.1% (active)
16,COCCNC(=O)c1ccc2nc(Cc3ccc(OC)c(OC)c3)oc2c1,4.83%
17,CCN(C(=O)[C@@H](C1CC1)[C@@H](O)c1ccc2ccccc2c1)c1ccccc1,-0.8%
18,Cc1ccc(/C=N/NC(=O)c2sccc2OCc2ccc(F)cc2)cc1,3.63%
19,Cc1occc1C(=O)Nc1cccc(Cn2cccn2)c1,0.48%
20,CSCCNC(=O)c1ccc2nc(Cc3ccccc3F)oc2c1,10.5% (active)
21,O=C(CSCc1ccccc1)N1CCc2ccccc21,17.5% (active)
